# Data as given in PubChem BioAssay (Tox21).
# Inconclusive results are not listed. Entries that show only a call come without a potency. Unmarked numbers belong to inactive results. Activity calls are given as the source filed them. Unless noted, calls come from the whole dose curve; as a rule, active = well fitted curve in the direction sought with a large enough effect in the repeat runs; inconclusive = weak or mixed curves; inactive = no such curve, though single readings can be large; an effect the other way counts as inactive or inconclusive.
# How the values were obtained:
# [1] = qHTS assay to identify small molecule agonists of the RXR signaling pathway - cell viability counter screen (AID 1159529);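 note: HEK 293T cells carrying an RXR-alpha UAS beta-lactamase reporter; series mostly up to about 77 µM; nearly all actives have a fitted effect of over 50% in size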
# Procedure, shortened: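 RXR-alpha-UAS-bla HEK 293T cells in medium with 2% charcoal-stripped FBS were preincubated 5 hr, then exposed to compounds for 16 hr at 37 C. Viability was read as CellTiter-Glo luminescence after 30 min at room temperature.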
# [2] = qHTS assay to identify small molecule antagonists of the retinoic acid receptor (RAR) signaling pathway (AID 1159552; note: nearly all actives have a fitted effect of over 50% in size)
# Procedure, shortened: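 RARE-luc C3RL4 cells; cpds + 1 uM (final) retinol, 6 hr, 37 C/5% CO2; luciferase reagent, 30 min RT, luminescence readout. Inhibitors of retinol-driven signal scored.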
# [3] = qHTS assay to identify small molecule agonists of the retinoic acid receptor (RAR) signaling pathway (AID 1159553)
# Procedure, shortened: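 In this cell-based screen, 1,000 C3RL4 cells per well were cultured overnight, dosed with test chemicals in DMSO for 6 hr, and assessed for RARE luciferase luminescence.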
# [4] = qHTS assay to identify small molecule antagonists of the estrogen related receptor (ERR) signaling pathway from Tox21 library - cell viability counter screen (AID 1224834); note: nearly all actives have a fitted effect of over 30% in size
# Procedure, shortened: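 Counter screen run in ERR cells (2,000 cells/well): cells pre-incubated 6 h, then treated with compounds for 17.5 h at 37 C. Fluorescence was read 30 min after CellTiter-Fluor addition.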
# [5] = target: Luciferin 4-monooxygenase (Photinus pyralis) (UniProt P08659); assay: qHTS assay to identify small molecule inhibitors of firefly luciferase (AID 1224835); note: series mostly up to about 120 µM; nearly all actives have a fitted effect of over 25% in size
# Procedure, shortened: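 Quantitative HTS format; KM concentrations of both substrates. Purified P. pyralis FLuc activity quantified from luminescence images.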
# [6] = qHTS assay to identify small molecule agonists of the constitutive androstane receptor (CAR) signaling pathway - cell viability counter screen (AID 1224836); note: series mostly up to about 92 µM; nearly all actives have a fitted effect of over 45% in size
# Procedure, shortened: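 HepG2 cells stably carrying hCAR and a CYP2B6-2.2kb reporter were plated 4 h, then given compounds at 15 concentrations plus PK11195 (final 0.75 uM). After 23 h at 37 C, viability was read by CellTiter-Fluor fluorescence.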
# [7] = qHTS assay to identify small molecule antagonists of the constitutive androstane receptor (CAR) signaling pathway - cell viability counter screen (AID 1224837); note: series mostly up to about 92 µM; nearly all actives have a fitted effect of over 45% in size
# Procedure, shortened: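 CITCO at 50 nM final was added alongside compounds (15 concentrations) to double-stable hCAR/CYP2B6-2.2kb HepG2 cells. Following 23 hr at 37 C, cell viability was quantified by CellTiter-Fluor fluorescence intensity.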
# [8] = target: Nuclear receptor subfamily 1 group I member 3 (Homo sapiens) (UniProt Q14994); assay: qHTS assay to identify small molecule antagonists of the constitutive androstane receptor (CAR) signaling pathway (AID 1224838); note: nearly all actives have a fitted effect of over 40% in size; note: potency is the fitted concentration of half-maximal effect
# Procedure, shortened: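 Inhibition of CITCO-driven (50 nM final) CYP2B6 reporter expression is measured in HepG2 cells stably carrying hCAR. Fifteen compound concentrations are applied for 24 h at 37 C, followed by luciferase luminescence.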
# [9] = target: Nuclear receptor subfamily 1 group I member 3 (Homo sapiens) (UniProt Q14994); assay: qHTS assay to identify small molecule agonists of the constitutive androstane receptor (CAR) signaling pathway (AID 1224839); note: series mostly up to about 92 µM; nearly all actives have a fitted effect of over 15% in size
# Procedure, shortened: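 HepG2 cells stably expressing hCAR and a CYP2B6-2.2kb luciferase reporter were treated with compounds at 15 concentrations plus 0.75 uM PK11195 (final) for 24 h at 37 C; luminescence was read after ONE-Glo addition.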
# [10] = qHTS assay to identify small molecule antagonists of the estrogen related receptor signaling pathway with the pleiotropic PPARgamma coactivator (PGC) from Tox21 10K library - cell viability counter screen (AID 1224840; active = well fitted cell-killing curve with a large enough effect in the repeat runs, not every such curve was filed as active; note: nearly all actives have a fitted effect of over 40% in size)
# Procedure, shortened: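 Readout: fluorescence intensity from CellTiter-Fluor after 30 min at 37 C/5% CO2. Preceded by 17.5 h treatment of PGC/ERR cells with DMSO-dissolved compounds, added 6 h post-seeding.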
# [11] = target: Thyrotropin receptor (Homo sapiens) (UniProt P16473); assay: qHTS assay to identify small molecule agonists of the thyroid stimulating hormone receptor (TSHR) signaling pathway (AID 1224843; calls by dose curve; note: nearly all actives have a fitted effect of over 45% in size)
# Procedure, shortened: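 Compounds are titrated over 15 concentrations, in triplicate, onto TSHR-HEK293 cells seeded at 800/well. Plates sit 30 min at room temperature before cAMP-d2 and anti-cAMP cryptate are added; signal is read after a further hour.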
# [12] = qHTS assay to identify small molecule agonists of H2AX (AID 1224845; active = well fitted activation curve with a large enough effect in the signal ratio in the repeat runs, not every such curve was filed as active; the % refers to the signal ratio)
# Procedure, shortened: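 Wild-type CHO-K1 cells plated overnight, then exposed 3 hr at 37C to compounds at 15 concentrations (0.76% DMSO). Lysed, then HTRF anti-pH2AX(S139)-cryptate/anti-H2AX-d2 detection after 24 hr at room temperature; emissions 665 and 620 nm.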
# [13] = qHTS assay to identify small molecule agonists of the hypoxia (HIF-1) signaling pathway (AID 1224846; active = well fitted activation curve with a large enough effect in the signal ratio in the repeat runs, not every such curve was filed as active; the % refers to the signal ratio)
# Procedure, shortened: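 ME-180 HRE-bla reporter cells; compounds in DMSO, 17 h at 37C; read-out beta-lactamase via CCF4-AM FRET.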
# [14] = qHTS assay to identify small molecule agonists of H2AX - cell viability counter screen (AID 1224847; calls by dose curve; note: top concentration of the series differs between compounds; nearly all actives have a fitted effect of over 30% in size)
# Procedure, shortened: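 Wild-type CHO-K1 cells (10% FBS medium) were plated overnight at 37C, exposed to compounds at 15 concentrations for 3 hr at 37C (0.76% DMSO final), and viability was read as CellTiter-Glo luminescence after 30 min at room temperature.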
# [15] = qHTS assay to identify small molecule antagonists of the retinoid acid receptor (RAR) signaling pathway - cell viability counter screen (AID 1159551); note: nearly all actives have a fitted effect of over 35% in size
# Procedure, shortened: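 In this counter screen, the RARE-luciferase line C3RL4 was exposed for 6 h at 37 C and 5% CO2 to compounds with retinol at 1 uM final. Cellular ATP, read by luminescence, served as the viability measure.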
# [16] = qHTS assay to identify small molecule agonists of the hypoxia (HIF-1) signaling pathway - cell viability counter screen (AID 1224844; calls by dose curve; note: nearly all actives have a fitted effect of over 50% in size)
# Procedure, shortened: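 In this counter screen, HRE-bla ME-180 cell viability after 17 hrs of compound exposure at 37C was read by CellTiter-Glo luminescence, multiplexed with the beta-lactamase reporter measurement.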
# [17] = qHTS assay to identify small molecule agonists of the estrogen related receptor signaling pathway with the pleiotropic PPARgamma coactivator (PGC) from Tox21 10K library (AID 1224842); note: nearly all actives have a fitted effect of over 15% in size
# Procedure, shortened: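 PGC/ERR reporter cells (NTP line) were seeded 2,000 per well, rested 6 h at 37 C/5% CO2, then pin-dosed with compounds in DMSO for 18 h at 37 C; luciferase read by One-Glo luminescence after 30 min at room temperature.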
# [18] = qHTS assay to identify small molecule antagonists of the estrogen related receptor (ERR) signaling pathway from Tox21 library (AID 1224848); note: nearly all actives have a fitted effect of over 50% in size
# Procedure, shortened: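 First, 2,000 ERR cells per well were plated and held 6 h at 37 C/5% CO2. Next, compounds in DMSO were pinned in and left 18 h at 37 C. Finally, ONE-Glo was added and luminescence read after 30 min at room temperature.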
# [19] = qHTS assay to identify small molecule antagonists of the estrogen related receptor signaling pathway with the pleiotropic PPARgamma coactivator (PGC) from Tox21 10K library (AID 1224841; call rule not given here)
# Procedure, shortened: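 One-Glo luminescence, measured after half an hour at room temperature, quantified reporter output of PGC/ERR cells. These had been plated at 2,000 per well, incubated 6 h, dosed with compounds in DMSO, then kept 18 h at 37 C.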
# Nuclear receptor subfamily 1 group I member 3 (Homo sapiens), sequence (Q14994 whole entry, looked up): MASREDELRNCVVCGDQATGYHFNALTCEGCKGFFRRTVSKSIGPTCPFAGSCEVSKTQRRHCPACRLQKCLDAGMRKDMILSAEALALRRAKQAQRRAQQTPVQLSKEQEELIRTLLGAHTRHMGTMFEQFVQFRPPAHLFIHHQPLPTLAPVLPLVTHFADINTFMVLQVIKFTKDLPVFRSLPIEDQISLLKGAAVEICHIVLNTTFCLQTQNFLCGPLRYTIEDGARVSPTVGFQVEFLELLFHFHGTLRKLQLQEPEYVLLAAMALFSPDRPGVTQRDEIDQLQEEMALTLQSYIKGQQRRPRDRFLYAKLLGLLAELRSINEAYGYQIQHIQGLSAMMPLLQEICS
# Luciferin 4-monooxygenase (Photinus pyralis), sequence (P08659 whole entry, looked up): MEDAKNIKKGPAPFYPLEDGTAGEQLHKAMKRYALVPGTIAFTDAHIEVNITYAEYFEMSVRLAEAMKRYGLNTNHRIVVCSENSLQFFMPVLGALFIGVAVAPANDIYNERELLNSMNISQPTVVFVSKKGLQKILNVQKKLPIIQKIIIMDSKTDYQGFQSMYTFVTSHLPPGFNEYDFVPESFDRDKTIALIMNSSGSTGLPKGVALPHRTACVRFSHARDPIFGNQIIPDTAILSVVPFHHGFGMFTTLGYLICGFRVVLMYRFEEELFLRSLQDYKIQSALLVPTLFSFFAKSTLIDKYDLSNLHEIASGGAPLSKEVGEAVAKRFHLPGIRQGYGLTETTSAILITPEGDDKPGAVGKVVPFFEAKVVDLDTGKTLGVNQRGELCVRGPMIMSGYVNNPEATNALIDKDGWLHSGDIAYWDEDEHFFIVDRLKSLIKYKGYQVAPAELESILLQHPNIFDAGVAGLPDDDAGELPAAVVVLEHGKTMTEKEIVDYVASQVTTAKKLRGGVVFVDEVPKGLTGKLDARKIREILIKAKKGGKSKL
# Thyrotropin receptor (Homo sapiens), sequence (P16473 whole entry, looked up): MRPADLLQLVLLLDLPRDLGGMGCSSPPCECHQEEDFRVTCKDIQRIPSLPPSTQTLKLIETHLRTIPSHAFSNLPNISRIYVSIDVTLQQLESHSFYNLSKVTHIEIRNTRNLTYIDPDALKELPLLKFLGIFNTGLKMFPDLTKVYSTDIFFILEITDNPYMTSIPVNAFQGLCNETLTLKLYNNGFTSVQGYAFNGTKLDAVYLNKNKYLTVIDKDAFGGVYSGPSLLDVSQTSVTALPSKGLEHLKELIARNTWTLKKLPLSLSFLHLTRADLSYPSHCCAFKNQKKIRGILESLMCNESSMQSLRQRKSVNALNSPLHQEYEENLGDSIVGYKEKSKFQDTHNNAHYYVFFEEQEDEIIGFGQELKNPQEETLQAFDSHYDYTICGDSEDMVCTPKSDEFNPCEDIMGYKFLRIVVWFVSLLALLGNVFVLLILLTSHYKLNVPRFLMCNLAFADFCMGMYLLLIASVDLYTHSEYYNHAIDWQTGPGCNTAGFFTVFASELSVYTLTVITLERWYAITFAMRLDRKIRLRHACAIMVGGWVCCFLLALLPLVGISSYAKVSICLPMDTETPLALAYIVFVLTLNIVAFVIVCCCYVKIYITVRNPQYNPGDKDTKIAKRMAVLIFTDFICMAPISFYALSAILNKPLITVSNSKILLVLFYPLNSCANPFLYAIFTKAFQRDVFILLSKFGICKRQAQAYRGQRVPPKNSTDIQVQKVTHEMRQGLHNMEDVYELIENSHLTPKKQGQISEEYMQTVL
Compound,outcome [1],outcome [2],Potency [3],outcome [4],Potency [5],outcome [6],outcome [7],Potency [8],Potency [9],outcome [10],outcome [11],outcome [12],outcome [13],outcome [14],outcome [15],outcome [16],outcome [17],Potency [18],outcome [19]
C[Si]1(C)O[Si](C)(C)O[Si](C)(C)O[Si](C)(C)O[Si](C)(C)O1,inactive,inactive,inactive,inactive,inactive,inactive,inactive,inactive,inactive,inactive,inactive,inactive,inactive,inactive,,,,,
Nc1nnnn1-c1ccccc1,inactive,inactive,inactive,inactive,inactive,inactive,inactive,inactive,inactive,inactive,inactive,inactive,inactive,inactive,inactive,inactive,,,
CCC(=O)c1c(O)cc(O)cc1O,inactive,inactive,inactive,inactive,inactive,inactive,inactive,inactive,inactive,,inactive,inactive,inactive,inactive,,,inactive,,
OC[C@H]1O[C@@H](O[C@@H]2[C@@H](CO)O[C@](O)(CO)[C@H]2O)[C@H](O)[C@@H](O)[C@H]1O,inactive,inactive,inactive,inactive,inactive,inactive,inactive,inactive,inactive,inactive,inactive,inactive,inactive,inactive,inactive,inactive,,,
CC(Oc1cc(Cl)ccc1Cl)C(=O)O (centres undefined),inactive,,inactive,inactive,inactive,inactive,inactive,inactive,inactive,,,inactive,inactive,inactive,inactive,inactive,,,
OC1OCCOC1O (centres undefined),inactive,inactive,inactive,inactive,inactive,inactive,inactive,inactive,inactive,inactive,inactive,inactive,inactive,inactive,inactive,inactive,,,
COc1ccc(CCO)cc1,inactive,inactive,inactive,inactive,inactive,inactive,inactive,inactive,inactive,inactive,inactive,inactive,inactive,,inactive,,,,
CCO[Si](CC)(OCC)OCC,inactive,inactive,inactive,inactive,inactive,inactive,inactive,inactive,inactive,inactive,,inactive,inactive,,,inactive,,,
Fc1ccccc1,inactive,inactive,inactive,inactive,inactive,inactive,inactive,inactive,inactive,inactive,inactive,,inactive,inactive,inactive,,,inactive,
O=C(O)CCCCCC(=O)O,inactive,inactive,inactive,inactive,inactive,inactive,,inactive,inactive,inactive,,inactive,inactive,inactive,inactive,inactive,inactive,inactive,inactive
CC(=O)O[C@H]1C[C@@H]2CC[C@@]1(C)C2(C)C,inactive,inactive,inactive,inactive,inactive,inactive,,inactive,inactive,inactive,inactive,inactive,inactive,inactive,,inactive,,,
CC(=O)CCC1=C(C)CCCC1(C)C,inactive,inactive,inactive,inactive,inactive,inactive,inactive,inactive,inactive,inactive,inactive,inactive,inactive,inactive,inactive,inactive,,,
O=C(CN1CCNCC1)NC1CCCCC1,inactive,inactive,inactive,inactive,inactive,inactive,inactive,inactive,inactive,inactive,inactive,inactive,inactive,inactive,inactive,inactive,,,
CC(=O)OCC(=O)Nc1cc(C#N)cc(NC(=O)COC(C)=O)c1Cl,inactive,,inactive,inactive,inactive,inactive,inactive,inactive,inactive,inactive,inactive,inactive,inactive,inactive,inactive,inactive,,,
Cc1ncc([N+](=O)[O-])n1CC(C)O (centres undefined),inactive,inactive,inactive,inactive,inactive,inactive,inactive,inactive,inactive,inactive,,inactive,inactive,inactive,,,,,
Cc1c(Cl)cccc1Cl,inactive,inactive,inactive,inactive,inactive,inactive,inactive,inactive,inactive,inactive,inactive,inactive,inactive,inactive,,inactive,,,
CC(C)OC(=O)OCOP(=O)(CO[C@H](C)Cn1cnc2c(N)ncnc21)OCOC(=O)OC(C)C,inactive,inactive,inactive,inactive,inactive,inactive,,2370 nM (active),inactive,inactive,inactive,,inactive,inactive,,,,,
Cc1ccc(C(C)NC(=O)[C@@H](NC(=O)OC(C)C)C(C)C)cc1 (some centres undefined),inactive,inactive,inactive,inactive,inactive,inactive,inactive,inactive,inactive,,inactive,inactive,inactive,inactive,,inactive,,,
O/N=C/C=N/O,inactive,inactive,inactive,inactive,inactive,inactive,inactive,inactive,inactive,inactive,inactive,inactive,inactive,inactive,inactive,inactive,,,
